Measurements published in PubChem BioAssay.
Values joined by “and” are separate entries in the source; they are usually repeats but may differ in a detail not shown here. Equal entries are not always repeated. Where a structure was tested more than once in an assay, its records may differ in their call. Active and inactive are the calls of the source.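 Rule for the calls, unless noted: active = normalized viability below 100% at a tested concentration; inactive = the rest.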

What was measured:
[1] = sensitizers of A549 cells to miR-34 induction, primary screen, imaging, A549 dox-inducible miR-34, nuclei and caspase counts (AID 1347080;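 active = compounds whose cell count with miR-34 switched on is under 0.7 times the count with it off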); settings: A549 miR-34 inducible, Hoechst nuclei count, 48 h
[2] = survival rescue of mitochondrial mutant cells in low glucose, primary screen, MELAS cybrids, Rieske KO mouse fibroblasts, CellTiter-Glo (AID 1508586;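 active = mean z-score across replicates of 1.96 or higher in either the MELAS or the Rieske mutant cell line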;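 note: z relative to plate mean and SD of compound and empty wells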)
[3] = ovarian cancer cell viability with rucaparib, profiling panel, oncology-focused library, rucaparib conditional (AID 1508598); settings: patient-derived ovarian cancer cells, CellTiter-Glo viability, 144 h, stronger effect = lower value
[4] = stronger effect = lower value, cell number ratio, induced over uninduced
[5] = measured here: relative caspase fold change +Dox/-Dox
[6] = measured here: total cells with miR-34 induction, stronger effect = lower value
[7] = measured here: total cells without miR-34 induction
[8] = MELAS cybrid survival, CellTiter-Glo 48 h, stronger effect = higher value
[9] = Rieske KO mouse fibroblast survival, CellTiter-Glo 72 h
[10] = at 0.000305 µM, OCI-C5x cells, with rucaparib 10 µM, 100% = cells with rucaparib alone
[11] = at 0.000305 µM, OCI-C5x cells, without rucaparib
[12] = at 0.000305 µM, OCI-P5x cells, with rucaparib 20 µM, 100% = cells with rucaparib alone
[13] = at 0.000305 µM, OCI-P5x cells, without rucaparib
[14] = at 0.00122 µM, OCI-C5x cells, with rucaparib 10 µM, 100% = cells with rucaparib alone
[15] = at 0.00122 µM, OCI-C5x cells, without rucaparib
[16] = at 0.00122 µM, OCI-P5x cells, with rucaparib 20 µM, 100% = cells with rucaparib alone
[17] = at 0.00122 µM, OCI-P5x cells, without rucaparib
[18] = at 0.00488 µM, OCI-C5x cells, with rucaparib 10 µM, 100% = cells with rucaparib alone
[19] = at 0.00488 µM, OCI-C5x cells, without rucaparib
[20] = at 0.00488 µM, OCI-P5x cells, with rucaparib 20 µM, 100% = cells with rucaparib alone
[21] = at 0.00488 µM, OCI-P5x cells, without rucaparib
[22] = at 0.0195 µM, OCI-C5x cells, with rucaparib 10 µM, 100% = cells with rucaparib alone
[23] = at 0.0195 µM, OCI-C5x cells, without rucaparib
[24] = at 0.0195 µM, OCI-P5x cells, with rucaparib 20 µM, 100% = cells with rucaparib alone
[25] = at 0.0195 µM, OCI-P5x cells, without rucaparib
[26] = at 0.0781 µM, OCI-C5x cells, with rucaparib 10 µM, 100% = cells with rucaparib alone
[27] = at 0.0781 µM, OCI-C5x cells, without rucaparib
[28] = at 0.0781 µM, OCI-P5x cells, with rucaparib 20 µM, 100% = cells with rucaparib alone
[29] = at 0.0781 µM, OCI-P5x cells, without rucaparib
[30] = at 0.313 µM, OCI-C5x cells, with rucaparib 10 µM, 100% = cells with rucaparib alone
[31] = at 0.313 µM, OCI-C5x cells, without rucaparib
[32] = at 0.313 µM, OCI-P5x cells, with rucaparib 20 µM, 100% = cells with rucaparib alone
[33] = at 0.313 µM, OCI-P5x cells, without rucaparib

C[C@]12C=CC(=O)C=C1CC[C@@H]1[C@H]2C(=O)C[C@@]2(C)[C@H]1CC[C@@]2(O)C(=O)CO
inactive: fold change [1, 4] 0.899 | z-score [2, 8] -0.304 | viability [3, 10] 112% | viability [3, 11] 111% | viability [3, 14] 111% | viability [3, 15] 107% | viability [3, 18] 107% | viability [3, 19] 102% | viability [3, 22] 110% | viability [3, 23] 102% | viability [3, 26] 109% | viability [3, 27] 101% | viability [3, 30] 120% | viability ([3]; at 1.25 µM, OCI-C5x cells, with rucaparib 10 µM, 100% = cells with rucaparib alone) 111% | viability ([3]; at 5 µM, OCI-C5x cells, with rucaparib 10 µM, 100% = cells with rucaparib alone) 115%
7790: cell count [1, 6]
8660: cell count [1, 7]
0.898: fold change [1, 5]
-0.016: z-score [2, 9]
active: viability [3, 12] 93.3% | viability [3, 13] 93.5% | viability [3, 16] 95.9% | viability [3, 17] 93.2% | viability [3, 20] 91% | viability [3, 21] 90.1% | viability [3, 24] 88.4% | viability [3, 25] 84.5% | viability [3, 28] 85% | viability [3, 29] 88.3% | viability [3, 31] 94.4% | viability [3, 32] 85.2% | viability [3, 33] 78.8% | viability ([3]; at 1.25 µM, OCI-C5x cells, without rucaparib) 97.7% | viability ([3]; at 1.25 µM, OCI-P5x cells, with rucaparib 20 µM, 100% = cells with rucaparib alone) 85.8% | viability ([3]; at 1.25 µM, OCI-P5x cells, without rucaparib) 76.5% | viability ([3]; at 5 µM, OCI-C5x cells, without rucaparib) 98.1% | viability ([3]; at 5 µM, OCI-P5x cells, with rucaparib 20 µM, 100% = cells with rucaparib alone) 75.2% | viability ([3]; at 5 µM, OCI-P5x cells, without rucaparib) 77.4%

COc1cc(Br)c(Nc2nc(-c3c(C)nc4ncccn34)cs2)c(Br)c1
1800 and 1730: cell count [1, 6]
active: viability [3, 12] 95.1% | viability [3, 13] 90.4% | viability [3, 16] 94.4% | viability [3, 17] 96.8% | viability [3, 21] 95.9% | viability [3, 29] 98.6%
0.552 and 0.466: fold change [1, 5]
1740 and 1960: cell count [1, 7]
2.29 (active) and 1.89 (inactive): z-score [2, 8]
0.545 and -1.29: z-score [2, 9]
inactive: fold change [1, 4] 1.04 and 0.88 | viability [3, 10] 125% | viability [3, 11] 110% | viability [3, 14] 131% | viability [3, 15] 111% | viability [3, 18] 131% | viability [3, 19] 109% | viability [3, 20] 100% | viability [3, 22] 135% | viability [3, 23] 110% | viability [3, 24] 101% | viability [3, 25] 102% | viability [3, 26] 136% | viability [3, 27] 111% | viability [3, 28] 101% | viability [3, 30] 118% | viability [3, 31] 108% | viability [3, 32] 100% | viability [3, 33] 100%
